Screening data deposited in PubChem by National Center for Advancing Translational Sciences (NCATS).
FEN1 inhibitor – inhibitors of human flap endonuclease 1; Recombinant FEN1 flap cleavage, fluorescence, 15 min; hit rate 0.35% among 390,000; P39748; AID 588795; Potency, µM (doses to about 114 µM), most hits filed as inhibitors; note: nearly all actives have a fitted effect of over 65% in size
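Steps: FEN1 (10 nM) dispensed; compound added by pin tool; 15 min at room temperature; substrate added to 50 nM final; reads at 0 min and 15 min; data normalized and fitted (four-parameter Hill).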
Pol eta inh – inhibitors of human DNA polymerase eta; hit rate 1.2% among 390,000; Q9Y253; Potency, µM (series often up to 114 µM), hits mostly inhibitors; recombinant Pol eta, fluorescent DNA replication assay
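Pol eta (10 nM) was preincubated with compounds for 15 min at room temperature, after which fluorescent replication substrate (50 nM final) was added to start the reaction. Fluorescence was read kinetically at 0 and 10 min.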
POLI inh – DNA polymerase iota (human) inhibition; Q9UNA4; Pol iota fluorescent replication assay, 10 min; Potency, µM (highest dose often 115 µM), actives largely listed as inhibitors; hit rate 1% among 390,000
Target sequence (Q9UNA4 whole entry, looked up): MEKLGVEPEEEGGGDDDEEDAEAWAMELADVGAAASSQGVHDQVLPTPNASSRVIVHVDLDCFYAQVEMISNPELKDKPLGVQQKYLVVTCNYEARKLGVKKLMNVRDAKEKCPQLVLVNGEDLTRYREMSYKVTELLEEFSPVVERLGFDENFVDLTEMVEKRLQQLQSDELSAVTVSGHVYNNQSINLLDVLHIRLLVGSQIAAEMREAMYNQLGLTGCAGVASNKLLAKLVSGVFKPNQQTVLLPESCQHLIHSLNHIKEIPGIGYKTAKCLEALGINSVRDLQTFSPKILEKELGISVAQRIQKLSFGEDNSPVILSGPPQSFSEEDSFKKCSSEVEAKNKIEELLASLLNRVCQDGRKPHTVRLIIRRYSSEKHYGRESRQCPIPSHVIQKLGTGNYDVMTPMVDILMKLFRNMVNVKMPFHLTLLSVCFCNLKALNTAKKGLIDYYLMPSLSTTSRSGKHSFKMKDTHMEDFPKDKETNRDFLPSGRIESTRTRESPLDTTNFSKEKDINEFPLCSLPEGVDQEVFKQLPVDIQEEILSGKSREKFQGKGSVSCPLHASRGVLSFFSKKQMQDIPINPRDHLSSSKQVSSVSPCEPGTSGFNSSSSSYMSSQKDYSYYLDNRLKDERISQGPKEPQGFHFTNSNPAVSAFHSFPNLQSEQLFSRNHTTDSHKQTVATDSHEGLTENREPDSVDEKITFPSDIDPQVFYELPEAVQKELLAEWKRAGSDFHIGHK
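Pol iota at 10 nM preincubated 15 min with compounds at room temperature; reaction started with fluorescent substrate, 50 nM final. Fluorescence read kinetically at 0 and 10 min; buffer-only wells as negative control.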
WRN inhibitor – inhibitors of human WRN helicase; Q14191; WRN helicase unwinding, fluorescent forked duplex, kinetic; Potency, µM (series often up to 114 µM), usual class: inhibitors; hit rate 0.46% among 360,000; AID 651768; note: nearly all actives have a fitted effect of over 55% in size
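Fluorescence dequenching readout, ex 525 nm/em 598 nm, kinetic mode: forked duplex DNA (100 nM final) with adjacent fluorophore and quencher unwound by WRN (20 nM final) with 2 mM ATP. Compound preincubation 15 min, room temperature.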
POLK inh – DNA polymerase kappa (human) inhibition; Q9UBT6; Potency, µM (series often up to 107 µM), actives largely listed as inhibitors; hit rate 0.53% among 400,000; purified Pol kappa, fluorescent DNA synthesis assay, 10 min
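First, compounds were pin-transferred onto 10 nM Pol kappa. After 15 min at room temperature, substrate was added to 50 nM final. Fluorescence was then measured kinetically at 0 and 10 min.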
Pol beta inh – blocks human DNA polymerase beta activity; Pol beta primer extension/strand displacement, fluorescence kinetic; AID 485314; Potency, µM (series often up to 114 µM), usual class: inhibitors; hit rate 1.3% among 340,000; P06746
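Preincubation: enzyme (10 nM) with compound, 15 min, RT. Reaction: substrate added to 50 nM final. Reads: 0 and 10 min. Analysis: normalized, Hill fit.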
A number is an active result; – = inactive; ? = inconclusive; · = not tested or not shown; [ ] = dose if it differs, or a comment. Sampled rows, rich in hits. Any-hit rate of the full collection: about 2.4%. Calls come from the whole dose curve; as a rule, active = well fitted curve in the direction sought with a large enough effect; inconclusive = small, poorly fitted or top-dose-only effect, or another doubt; inactive = no such curve, though single readings can be large; an effect the other way counts as inactive or inconclusive.

SMILES	FEN1 inhibitor	Pol eta inh	POLI inh	WRN inhibitor	POLK inh	Pol beta inh
C=CCn1c(SCC(=O)Nc2ccc(C(=O)O)cc2)nc2scc(-c3ccccc3)c2c1=O	–	–	–	–	–	·
COC(=O)/C=C/c1ccc2c(c1)S(=O)(=O)N(Cc1ccc(OC)cc1)[C@H]2CC(=O)OC	–	–	–	–	–	·
O=C(O)c1cccc(Cn2c(Cl)c(/C=N/NC(=O)c3ccccc3)sc2=O)c1	–	?	–	–	–	–
NC(=O)C(=CNc1nc(-c2ccc(Cl)c(Cl)c2)cs1)C(N)=O	·	·	·	·	·	1.41µM
Oc1cc(NCCN2CCOCC2)cc2cccnc12	–	–	7.1µM	·	–	·
CCOC(=O)N(C)C[C@H]1OCc2cnnn2CCCC(=O)N([C@@H](C)CO)C[C@@H]1C	·	–	·	–	·	·
c1ccc(CN(Cc2ccco2)C(c2ccncc2)c2nnnn2C2CCCC2)cc1 (configuration not stated)	?	45µM	?	?	?	–
O=C(O)c1cccc(Nc2c3ccccc3nc3ccccc23)c1	–	–	–	–	–	–
CNc1ccc(Br)cc(C(=O)/C=C/c2ccc(OC)cc2)c1=O	–	?	?	–[11.6 µM]	–	28µM
CCc1ccc(CN(Cc2cn[nH]c2-c2ccc(OC)cc2)C(=O)Nc2ccc(C)c(F)c2)cc1	–	–	–	·	–	–
O=C(COc1cccnc1[N+](=O)[O-])c1ccc(Cl)s1	?	45µM	11µM	?	79µM	32µM
Cc1ccc(S(=O)(=O)N[C@@H](CO)C(=O)N[C@@H](Cc2ccc(O)cc2)C(=O)O)cc1	–	–	–	–	–	–
C[N+]1(C)CCC(=C2c3ccccc3CC(=O)c3sccc32)CC1	–	–	16µM	–[11.6 µM]	–	7.9µM
O=C1NC(c2ccccc2)=N/C1=C/c1ccco1	–	–	–	–	?	28.2µM
Cc1cccc(CSc2nc3c(sc4ccccc43)c(=O)n2CCC(=O)NC(C)C)c1	–	–	–	·	–	25µM
O=C(Nc1nc(-c2ccco2)c(-c2ccco2)s1)c1ccc(F)cc1F	?	?	?	?	50µM	·
Oc1cccc(C=NCc2ccccc2)c1O	?	?	7.94µM	39.8µM	14.1µM	3.55µM
CC1(C)N=C(N)NC(=NCCCOc2ccc([N+](=O)[O-])cc2)N1	·	·	·	–	·	·
CC(=O)NCCNc1ncnc2ccc(-c3ccc4c(c3)OCO4)cc12	·	·	·	·	–	·
CC1=NN(CCC#N)C(=O)/C1=C/c1ccc(N(C)C)cc1	–	–	–	–	–	–
Cc1cccc(N2CCN(c3ccc(C(=O)O)cc3NC(=O)c3cccc(Cl)c3)CC2C)c1 (configuration not stated)	–	–	–	·	–	32µM
COC(=O)C1=C(C)N(CCCC(=O)O)C(=O)NC1c1cc2c(cc1[N+](=O)[O-])OCO2 (configuration not stated)	?	50µM	13µM	–	45µM	10µM
CCn1ccc2cc(S(=O)(=O)N3CCCN(C(=O)Nc4ccccc4OC)CC3)ccc21	–	–	–	·	–	–
CCc1ccc(/C=C/C(=O)C2C(=O)c3ccccc3C2=O)cc1	–	–	?	–	–	–
C[C@H]1O[C@@H](n2cc(F)c(=O)[nH]c2=O)[C@H](O)[C@H]1O	–	·	·	·	–	·
SMILES	FEN1 inhibitor	Pol eta inh	POLI inh	WRN inhibitor	POLK inh	Pol beta inh
CN(C(=O)C=Cc1ccco1)c1ccccc1	–	–	–	?	–	·
O=C1/C(=C\c2ccco2)CCC/C1=C\c1ccco1	?	?	2.8µM	16µM	8.9µM	7.1µM
CCOC(=O)C1=C(C)Nc2ccccc2N/C1=N\S(=O)(=O)c1ccc(Cl)cc1	–	–	–	–	–	·
O=C1/C(=C\c2ccc(O)c(O)c2)Oc2cc(O)ccc21	·	·	·	·	4.7µM	·
COc1cccc(Cn2c(=O)n(-c3cc(C)cc(C)c3)c(=O)c3oc4ccccc4c32)c1	–	–	–	·	–	?
CCN(CCO)c1ncnc2c1sc1nc(C(C)C)c3c(c12)CC(C)(C)OC3	–	–	?	–	–	–
O=C1C=C(O)c2c(O)cccc2C1=O	·	·	·	·	·	16µM
O=Nc1ccc(NOC(=O)c2ccccc2Br)cc1	–	–	–	–	–	79.4µM
COCCCNC(=S)Nc1cccc2ncccc12	–	–	5.62µM	–	–	–
C/C=C\C=C/C(=O)Nc1cccc(C2=NOC3(C2)C[C@@H](C(N)=O)N(C(=O)c2ccc(Cl)cc2)C3)c1 (some centres not stated)	–	–	–	–	–	–
